An excerpt weighted towards active compounds, which were near 5.9% of everything screened.
GLP-1R inv ag – acts as inverse agonist at human GLP-1 receptor | P43220 | HEK293 GLP-1R CRE-luciferase, luminescence, 24 h; GLP-1R form is constitutively active | Potency, µM (doses to about 38.3 µM), for the others: at the top dose activity change, negative = inhibition, usual class: inhibitors | 1.6% of 410,000 active | AID 624417; further: on the % scale 0 is the no-effect control and ±100 the full control effect; nearly all actives have a fitted effect of over 55% in size
Target sequence (P43220 whole entry, looked up): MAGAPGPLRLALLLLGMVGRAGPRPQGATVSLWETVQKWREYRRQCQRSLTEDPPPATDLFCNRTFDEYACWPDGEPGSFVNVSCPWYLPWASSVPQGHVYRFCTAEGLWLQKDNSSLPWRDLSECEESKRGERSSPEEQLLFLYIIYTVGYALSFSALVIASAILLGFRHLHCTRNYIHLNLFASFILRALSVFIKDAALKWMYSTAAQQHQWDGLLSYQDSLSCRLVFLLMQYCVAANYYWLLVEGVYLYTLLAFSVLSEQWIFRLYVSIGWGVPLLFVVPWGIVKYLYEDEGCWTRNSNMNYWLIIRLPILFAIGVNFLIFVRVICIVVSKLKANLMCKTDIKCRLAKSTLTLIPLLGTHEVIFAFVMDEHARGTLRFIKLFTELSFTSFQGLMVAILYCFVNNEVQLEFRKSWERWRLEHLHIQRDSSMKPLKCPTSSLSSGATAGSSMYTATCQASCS
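Using stably transfected HEK293 (constitutively active GLP-1R, cAMP-luciferase reporter), compounds were incubated 24 hr and luciferase measured by luminescence.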
VP16 counter – counter-screen for ROR gamma inhibitors: Gal4-VP16 reporter. Drosophila S2 Gal4-VP16 UAS-luciferase, luminescence, 20 h. Potency, µM (doses to about 53.6 µM), inactives show top-dose activity, negative = inhibition, most hits filed as inhibitors. 3.5% of 310,000 active. AID 2546;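 further: Gal4-VP16 expression switched on by copper sulfate through the metallothionein promoter; on the % scale 0 is the no-effect control and ±100 the full control effect; nearly all actives have a fitted effect of over 50% in size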
GLP-1R agonist – activates the human GLP-1 receptor; HEK293 GLP-1R CRE-luciferase, luminescence, 4-6 h; cells express a hypersensitive GLP-1R form; 0.007% of 380,000 active; Potency, µM (doses to about 45.6 µM), without a hit: top-dose activation, hits mostly activators; AID 624172; further: % of control where 0% means no effect
RORg inh – blocks mouse ROR gamma transcriptional activity | P51450 | 5.4% of 310,000 active | AID 2551 | Drosophila S2 Gal4-RORgamma UAS-luciferase reporter, 20 h | Potency, µM (series often up to 53.6 µM), without a hit: top-dose activity change, negative = inhibition, most hits filed as inhibitors; further: on the % scale 0 is the no-effect control and ±100 the full control effect; nearly all actives have a fitted effect of over 60% in size
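Compounds are pin-transferred onto Drosophila Schneider cells expressing a copper-inducible Gal4–ROR gamma transactivation domain fusion. After 1 hr, copper sulfate is added to 700 uM final; luciferase is read 20 hr later.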
GLP1R cytotox – cytotoxic in the GLP-1 receptor inverse agonist counter-screen; HEK293 cAMP-luciferase reporter cells, luminescence, 24 h; Potency, µM (top dose mostly 38.3 µM), for the others: at the top dose activity change, negative = inhibition, hits mostly inhibitors; 0.13% of 410,000 active;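 further: loss of luciferase light is scored as toxicity; on the % scale 0 is the no-effect control and ±100 the full control effect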
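1536-well qHTS counterscreen of the MLSMR; 200 cells/uL, 12 h pre-incubation, 23 nL cpd, 24 h at 37 deg C 5% CO2, luciferase detection reagent, 12 min RT, luminescence. Inhibition = undesired.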
Active calls of the source: *; ? = inconclusive; . = no result shown; ! = a repeat was not active; [ ] = another dose, or the depositor's remark. The call rests on the fitted dose curve; in most records, active means well fitted curve in the direction sought with a large enough effect; inconclusive means small, poorly fitted or top-dose-only effect, or another doubt; inactive means no such curve, though single readings can be large; an effect the other way counts as inactive or inconclusive. Potency means the concentration at half of the fitted maximal effect.

SMILES | GLP-1R inv ag | VP16 counter | GLP-1R agonist | RORg inh | GLP1R cytotox
CC(C)CC(=O)NC(=S)Nc1ccc(CN2CCOCC2)cc1 | -21% | 11% | 4% | 4.5µM* | -1%
COCCNC(=S)Nc1cc(OC)c(NC(=O)c2ccco2)cc1OC | 13% | -4% | 10% | -31% | -2%
CC(C)Oc1ccc(C(=O)NC2=NCCS2)cc1 | ? | 1%[10 µM] | 0% | 10µM* | 4%
O=C(NC(=S)Nc1ccc(Cc2ccncc2)cc1)c1ccc(F)cc1 | -11% | ? | 22% | 4.5µM* | -38%
Cc1ccc(NC(=O)c2cc3ccccc3oc2=N)cc1 | -13% | -29% | -1% | ? | 0%
CCc1ccc(C2(O)CC(C(F)(F)F)=NN2C(=O)Cc2ccc([N+](=O)[O-])cc2)cc1 (stereo not drawn) | -3% | -5% | -3% | ? | 0%
Cc1ccc2nc(-c3ccc(NC(=O)COC(=O)c4ccco4)cc3)sc2c1 | 7% | 7.1µM* | -7% | 0.4µM* | 5%
CC(=O)c1ccc(-c2cc([C@H]3[C@H]4C=CC[C@@H](C)[C@@H]4C(=O)N3Cc3ccccc3)ccc2F)cc1 | 11µM* | -8% | 3% | -23% | -6%
O=C(NCCc1ccc(F)cc1)Nc1ccc([N+](=O)[O-])cc1 | 4µM* | -7% | -3% | ? | -21%
COc1ccc(-n2c(=O)c(-c3cccs3)nc3cnc(N4CCN(C)CC4)nc32)cc1 | . | -4% | . | -11% | .
COc1cc2c(cc1OC)C(COc1ccc(C(C)C)cc1)N(C(=O)c1ccc(S(=O)(=O)N3CCCC3)cc1)CC2 (stereo not drawn) | -4% | . | -4% | . | 5%
COC(=O)CC1(C(=O)OC)Oc2ccc(Br)cc2C(=O)N1c1cc(Cl)c(Cl)cc1Cl (stereo not drawn) | 7.1µM* | -20% | -5% | ? | 2%
CCNc1ncc2nc(-c3cc(F)cc(F)c3)c(=O)n(C)c2n1 | . | 5% | . | 24% | .
Oc1ccc(/C=N/NC(=S)NCCN2CCOCC2)c(O)c1 | 23% | -10% | -3% | 13µM* | 9%
COC(=O)c1ccc(NC(=S)Nc2ccccn2)cc1 | ? | 1µM* | 2% | 1µM* | -25%
Cc1ccc2cc3cc(C(=O)N4CC(C)CC(C)C4)oc3nc2c1 (stereo not drawn) | 7.9µM* | ? | 21% | ? | -10%
CCOC(=O)c1cccc(NC(=O)CCc2nc(-c3ccccc3F)no2)c1 | -16% | -1% | 2% | -17% | -5%
N#C/C(=N\Nc1cccc([N+](=O)[O-])c1)C(=O)c1ccc(Br)cc1 | -13% | 5µM* | 1% | 4.5µM* | ?
O=C(C1CC12CCCC2)N1CCC(CO)(Cc2ccccc2Cl)CC1 (stereo not drawn) | 10µM* | 0% | -2% | 16% | 0%
CCCCCC(=O)NNC(=O)c1c(O)c2ccccc2n(CC)c1=O | 0% | 1% | 1% | 43% | 14%
Cc1cc(C)cc(NC(=S)Nc2cccc3cnccc23)c1 | -21% | ? | 19% | 13µM* | -3%
COc1cc(OC)c(N(C)C(=O)Nc2cn(CC(C)C)c(=O)c3ccccc23)cc1Cl | -17% | . | 11% | . | -2%
CCc1ccc(NC(=S)Nc2cccc3cnccc23)cc1 | ? | ? | 2% | 11µM* | ?
Oc1ccc(N=Nc2c(O)ccc3ccccc23)cc1 | -2% | 13µM* | -3% | ? | ?
COC(=O)N[C@@H](/C=C/c1ccccc1)/C(C(=O)OC)=C(\C)NCc1ccccc1 | . | -10% | . | -41% | .
SMILES | GLP-1R inv ag | VP16 counter | GLP-1R agonist | RORg inh | GLP1R cytotox
CC(=O)c1ccc(NC(=O)Cn2cc(S(=O)(=O)Cc3cccc(Cl)c3)c3ccccc32)cc1 | 10µM* | . | . | . | ?
O=C(Nc1ccccc1C(F)(F)F)c1ncoc1-c1ccco1 | 8% | . | . | . | 0%
CCOC(=O)c1ccc2c(c1)nc(SC/C(O)=C(\C#N)c1nc3ccccc3[nH]1)n2CC | -12% | -2% | -4% | 5µM* | 11%
CC(=O)Nc1cccc(NC(=O)Cc2cccs2)c1 | 5% | 11% | -3% | -27% | 2%
COc1ccccc1CNC(=S)NCCc1ccccc1 | ? | ? | 11% | 2.5µM* | ?
Cc1[nH]nc2c1-c1nc3ccccc3nc1C(C)(C)C2 | 2% | 3.2µM* | 10% | 4µM* | 4%
OC(COc1ccc(CNCCc2ccc(C(F)(F)F)cc2)cc1)CN1CCCCC1 (stereo not drawn) | 2.2µM* | -16% | -1% | -44% | ?
Cc1ccccc1OC[C@H](O)CO | . | -10%[17 µM] | . | 17%[16.9 µM] | .
COc1ccc2c(c1)c1c(c(=O)n(CCc3ccccc3)c(=O)n1Cc1cccc(Cl)c1)n2C | 12% | . | 0% | . | -1%
CC(C)=CC1C(CO)C1(C)C (stereo not drawn) | . | 12% | . | -23% | .
CCc1c(C)c2cc3c(c(C)c2oc1=O)OCN(CCc1ccccc1F)C3 | -2% | . | . | . | 207%
Oc1c(Cl)cc(Oc2cc(Cl)c(O)c(CN3CCOCC3)c2)cc1CN1CCOCC1 | 11µM* | . | 14% | . | 4%
COc1ccc(Cl)cc1N=Nc1ncc[nH]1 | . | -11% | . | ? | .
C=C1CCN(C(C)C(=O)OCc2cccc(C)c2)S(=O)(=O)c2ccccc21 (stereo not drawn) | . | 2% | . | 5% | .
CC1(C)S[C@@H]2[C@H](NC(=O)[C@@H](NC(=O)N3CCNC3=O)c3ccccc3)C(=O)N2[C@H]1C(=O)O | . | -8%[17 µM] | -2%[19.8 µM] | -10%[2.98 µM] | .
CC1CCCC/C1=N\NC(=S)NCCc1ccccc1 (stereo not drawn) | -24% | 1.8µM* | -2% | 0.35µM* | -9%
CSc1ccc(CCNC(=O)C(C)n2c(C)c3cnn(-c4ccccc4)c(=O)c3c2C)cc1 (stereo not drawn) | ? | . | . | . | -4%
Cc1ccc2nc(-c3ccccc3F)c(Nc3ccc(Cl)cc3)n2c1 | 11µM* | . | . | . | 0%
CCOC(=O)c1sc(NC(=O)CSc2nc3ccccc3o2)c(C(=O)OCC)c1C | 3% | 2µM* | -1% | 3.2µM* | 1%
COc1ccc2c(c1)CCc1c-2n[nH]c1C(=O)NCCC(C)C | 7.9µM* | -16% | -3% | -17% | -2%
Nc1c(NC/C=C\COc2cc(CN3CCCCC3)ccn2)c(=O)c1=O | . | . | 4% | . | .
COc1ccc(C(=O)NCc2nnc(SCC(=O)Nc3nc4ccc(C)cc4s3)o2)cc1OC | ? | 7.9µM* | 11% | 7.9µM* | -22%
N#C/C(=N\Nc1ccc([N+](=O)[O-])cc1)C(N)=S | ? | 13µM* | -5% | ? | -100%
COc1ccc(CNC(=S)Nc2cccc(C)c2)cc1 | ? | 20µM* | 3% | 10µM* | ?

Bioassay records from PubChem BioAssay.
